# In all, about 5,500 compounds went through this assay and about 2,000 (36%) were called active. Another 18% or so got no clear call; they are omitted. The list shows a part of the results. Unmarked numbers belong to inactive results. No stated cut-off is given here; in the data, active means normalized growth mostly below about 0.91 (no sharp cut-off); inconclusive means no clear call, values can overlap the other calls; inactive means mostly above about 0.92.
# Test: chemical genetic growth profiling, strain panel (AID 1159580);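 further: tested at 20 µM; growth read once vehicle control cultures reached saturation at 30 °C; 1 = growth at the plate median or of vehicle wells; lower values mean less growth of the strain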
# Conditions: S. cerevisiae deletion strains, growth OD
# [1] = locus YHR030C, strain SLT2, hits give low values
# [2] = locus YHR079C, strain IRE1, hits give low values
# [3] = locus YJL095W, strain BCK1, hits give low values
# [4] = locus YJR066W, strain TOR1, hits give low values
# [5] = locus YLR113W, strain HOG1, hits give low values
# [6] = locus YNL183C, strain NPR1, hits give low values
# [7] = locus YOR231W, strain MKK1, hits give low values
# [8] = locus YPL256C, strain CLN2, hits give low values
smiles,measurement,setting,value
Oc1ccc([C@H]2Oc3cc(O)cc(O)c3C[C@H]2O)cc1,normalized growth,"locus YAL021C, strain ccr4, hits give low values",0.995
same,normalized growth,"locus YAL026C, strain drs2, hits give low values",0.991
same,normalized growth,"locus YAL030W, strain snc1, hits give low values",0.988
same,normalized growth,"locus YBL061C, strain skt5, hits give low values",0.98
same,normalized growth,"locus YBR009C, strain hhf1, hits give low values",1.02
same,normalized growth,"locus YBR023C, strain chs3, hits give low values",0.99
same,normalized growth,"locus YBR171W, strain sec66, hits give low values",0.969
same,normalized growth,"locus YBR231C, strain swc5, hits give low values",0.94
same,normalized growth,"locus YBR279W, strain paf1, hits give low values",0.999
same,normalized growth,"locus YCL011C, strain gbp2, hits give low values",1.01
same,normalized growth,"locus YCL016C, strain dcc1, hits give low values",1.01
same,normalized growth,"locus YCL069W, strain vba3, hits give low values",0.981
same,normalized growth,"locus YCR088W, strain abp1, hits give low values",0.987
same,normalized growth,"locus YDL005C, strain med2, hits give low values",0.988
same,normalized growth,"locus YDL040C, strain nat1, hits give low values",0.983
same,normalized growth,"locus YDR001C, strain nth1, hits give low values",0.987
same,normalized growth,"locus YDR069C, strain doa4, hits give low values",0.952
same,normalized growth,"locus YDR137W, strain rgp1, hits give low values",0.996
same,normalized growth,"locus YDR159W, strain sac3, hits give low values",0.939
same,normalized growth,"locus YDR195W, strain ref2",0.933
same,normalized growth,"locus YDR297W, strain sur2, hits give low values",0.984
same,normalized growth,"locus YDR334W, strain swr1, hits give low values",0.976
same,normalized growth,"locus YDR335W, strain msn5, hits give low values",0.995
same,normalized growth,"locus YDR392W, strain spt3, hits give low values",0.929
same,normalized growth,"locus YEL003W, strain gim4, hits give low values",0.97
same,normalized growth,"locus YEL037C, strain rad23, hits give low values",0.982
same,normalized growth,"locus YEL061C, strain CIN8 (second series), hits give low values",0.979
same,normalized growth,"locus YER015W, strain faa2, hits give low values",0.998
same,normalized growth,"locus YER016W, strain bim1, hits give low values",0.991
same,normalized growth,"locus YER111C, strain swi4, hits give low values",0.967
same,normalized growth,"locus YER155C, strain BEM2 (second series), hits give low values",0.948
same,normalized growth,"locus YFR010W, strain ubp6, hits give low values",0.971
same,normalized growth,"locus YGL167C, strain pmr1, hits give low values",0.986
same,normalized growth,"locus YGL173C, strain kem1, hits give low values",0.977
same,normalized growth,"locus YGL227W, strain vid30, hits give low values",0.987
same,normalized growth,"locus YGL240W, strain doc1, hits give low values",0.969
same,normalized growth,"locus YGL253W, strain hxk2, hits give low values",0.956
same,normalized growth,"locus YHR013C, strain ard1, hits give low values",1.01
same,normalized growth,"locus YHR027C, strain rpn1, hits give low values",0.979
same,normalized growth,[1],0.983
same,normalized growth,[2],0.981
same,normalized growth,"locus YHR142W, strain chs7, hits give low values",0.993
same,normalized growth,"locus YJL092W, strain hpr5, hits give low values",0.983
same,normalized growth,"locus YJL095W, strain BCK1 (second series), hits give low values",0.977
same,normalized growth,[3],0.97
same,normalized growth,"locus YJL115W, strain asf1, hits give low values",0.976
same,normalized growth,"locus YJL129C, strain trk1, hits give low values",0.978
same,normalized growth,"locus YJL154C, strain vps35, hits give low values",0.984
same,normalized growth,"locus YJL164C, strain tpk1, hits give low values",1
same,normalized growth,"locus YJL166W, strain qcr8, hits give low values",0.998
same,normalized growth,[4],0.947
same,normalized growth,"locus YKL160W, strain elf1, hits give low values",1.02
same,normalized growth,"locus YKR026C, strain gcn3, hits give low values",0.968
same,normalized growth,"locus YKR091W, strain srl3, hits give low values",0.992
same,normalized growth,"locus YLL001W, strain dnm1, hits give low values",0.956
same,normalized growth,"locus YLL026W, hits give low values",0.993
same,normalized growth,"locus YLL041C, strain sdh2, hits give low values",0.983
same,normalized growth,"locus YLR027C, strain aat2, hits give low values",0.976
same,normalized growth,[5],0.977
same,normalized growth,"locus YLR221C, strain rsa3, hits give low values",0.964
same,normalized growth,"locus YLR258W, strain gsy2, hits give low values",0.999
same,normalized growth,"locus YLR262C, strain YPT6 (second series), hits give low values",1
same,normalized growth,"locus YLR320W, strain mms22, hits give low values",0.982
same,normalized growth,"locus YLR342W, strain FKS1, hits give low values",0.99
same,normalized growth,"locus YLR357W, strain rsc2, hits give low values",0.949
same,normalized growth,"locus YLR370C, strain arc18, hits give low values",0.977
same,normalized growth,"locus YLR384C, strain iki3, hits give low values",0.991
same,normalized growth,"locus YML120C, strain ndi1, hits give low values",1
same,normalized growth,"locus YMR058W, strain fet3, hits give low values",0.985
same,normalized growth,"locus YMR125W, strain sto1, hits give low values",0.99
same,normalized growth,"locus YMR129W, hits give low values",0.989
same,normalized growth,"locus YMR205C, strain PFK2, hits give low values",1
same,normalized growth,"locus YMR231W, strain pep5, hits give low values",0.976
same,normalized growth,"locus YNL071W, strain lat1, hits give low values",1
same,normalized growth,[6],0.956
same,normalized growth,"locus YNL209W, strain ssb2, hits give low values",1.01
same,normalized growth,"locus YNL248C, strain rpa49, hits give low values",0.956
same,normalized growth,"locus YNL322C, strain KRE1 (second series), hits give low values",0.995
same,normalized growth,"locus YNR049C, strain mso1, hits give low values",0.987
same,normalized growth,"locus YOR001W, strain rrp6, hits give low values",0.947
same,normalized growth,"locus YOR070C, strain gyp1, hits give low values",0.99
same,normalized growth,"locus YOR080W, strain dia2, hits give low values",0.974
same,normalized growth,"locus YOR083W, strain WHI5, hits give low values",1.01
same,normalized growth,"locus YOR106W, strain vam3, hits give low values",1.02
same,normalized growth,[7],0.978
same,normalized growth,"locus YOR265W, strain rbl2, hits give low values",0.981
same,normalized growth,"locus YOR270C, strain vph1, hits give low values",0.958
same,normalized growth,"locus YOR290C, strain snf2, hits give low values",1.03
same,normalized growth,"locus YPL051W, strain arl3, hits give low values",0.954
same,normalized growth,"locus YPL078C, strain atp4, hits give low values",1.01
same,normalized growth,"locus YPL106C, strain sse1, hits give low values",0.982
same,normalized growth,"locus YPL240C, strain hsp82, hits give low values",0.989
same,normalized growth,[8],0.967
O=C1OC(c2ccccc2)=C/C1=C/c1ccccc1,normalized growth,"locus YAR019C, strain CDC15, hits give low values",0.952
same,normalized growth,"locus YBL105C, strain PKC1, hits give low values",0.953
same,normalized growth,"locus YBR135W, strain CKS1, hits give low values",0.942
same,normalized growth,"locus YBR136W, strain MEC1, hits give low values",0.953
same,normalized growth,"locus YBR160W, strain CDC28, hits give low values",0.943
same,normalized growth,"locus YDL017W, strain CDC7, hits give low values",0.95
same,normalized growth,"locus YDL028C, strain MPS1, hits give low values",0.923
same,normalized growth,"locus YDL101C, strain DUN1, hits give low values",0.966
same,normalized growth,"locus YDL108W, strain KIN28, hits give low values",0.925
same,normalized growth,"locus YDL132W, strain cdc53, hits give low values",0.96
same,normalized growth,"locus YDL214C, strain PRR2, hits give low values",0.604 (active)
same,normalized growth,"locus YDR052C, strain DBF4, hits give low values",0.969
same,normalized growth,"locus YDR054C, strain cdc34, hits give low values",0.962
same,normalized growth,"locus YDR226W, strain ADK1, hits give low values",0.944
same,normalized growth,"locus YDR477W, strain SNF1, hits give low values",0.635 (active)
same,normalized growth,"locus YER123W, strain YCK3, hits give low values",0.869
same,normalized growth,"locus YER133W, strain GLC7, hits give low values",0.725
same,normalized growth,"locus YFL009W, strain cdc4, hits give low values",0.961
same,normalized growth,"locus YFL029C, strain CAK1, hits give low values",0.925
same,normalized growth,"locus YFR003C, strain YPI1, hits give low values",0.956
same,normalized growth,"locus YFR019W, strain FAB1, hits give low values",0.946
same,normalized growth,"locus YFR028C, strain CDC14, hits give low values",0.948
same,normalized growth,"locus YGR040W, strain KSS1, hits give low values",0.674 (active)
same,normalized growth,"locus YGR052W, strain FMP48, hits give low values",0.353 (active)
same,normalized growth,"locus YGR092W, strain DBF2, hits give low values",0.855
same,normalized growth,[1],0.506 (active)
same,normalized growth,[2],0.934
same,normalized growth,"locus YHR082C, strain KSP1, hits give low values",0.522 (active)
same,normalized growth,"locus YHR205W, strain SCH9, hits give low values",0.514 (active)
same,normalized growth,"locus YIL147C, strain SLN1, hits give low values",0.955
same,normalized growth,[3],0.669
same,normalized growth,"locus YJL128C, strain PBS2, hits give low values",1
same,normalized growth,"locus YJL157C, strain FAR1, hits give low values",0.761
same,normalized growth,"locus YJR016C, strain ILV3, hits give low values",0.954
same,normalized growth,"locus YJR066W, strain TOR1 (second series), hits give low values",0.861
same,normalized growth,[4],0.461 (active)
same,normalized growth,"locus YKL048C, strain ELM1, hits give low values",0.889
same,normalized growth,"locus YKL101W, strain HSL1, hits give low values",0.797
same,normalized growth,"locus YKL193C, strain SDS22, hits give low values",0.948
same,normalized growth,"locus YKL203C, strain TOR2, hits give low values",0.614 (active)
same,normalized growth,[5],0.714 (active)
same,normalized growth,"locus YLR133W, strain CKI1, hits give low values",0.843
same,normalized growth,"locus YLR403W, strain SFP1, hits give low values",0.611 (active)
same,normalized growth,"locus YML070W, strain DAK1, hits give low values",0.892
same,normalized growth,"locus YMR001C, strain CDC5, hits give low values",0.951
same,normalized growth,"locus YMR205C, strain PFK2 (second series), hits give low values",0.843
same,normalized growth,"locus YMR277W, strain FCP1, hits give low values",0.918
same,normalized growth,"locus YNL006W, strain LST8, hits give low values",0.956
same,normalized growth,"locus YNL020C, strain ARK1, hits give low values",0.9
same,normalized growth,"locus YNL161W, strain CBK1, hits give low values",0.945
same,normalized growth,[6],0.188 (active)
same,normalized growth,"locus YNL207W, strain RIO2, hits give low values",0.951
same,normalized growth,"locus YNL222W, strain SSU72, hits give low values",0.932
same,normalized growth,"locus YNL307C, strain MCK1 (second series), hits give low values",0.95
same,normalized growth,"locus YOL078W, strain AVO1, hits give low values",0.954
same,normalized growth,"locus YOL136C, strain PFK27, hits give low values",0.914
same,normalized growth,"locus YOR061W, strain CKA2, hits give low values",0.844
same,normalized growth,"locus YOR119C, strain RIO1, hits give low values",0.519 (active)
same,normalized growth,[7],0.943
same,normalized growth,"locus YOR329C, strain SCD5, hits give low values",0.961
same,normalized growth,"locus YPL031C, strain PHO85, hits give low values",0.758
same,normalized growth,"locus YPL153C, strain RAD53, hits give low values",0.798
same,normalized growth,"locus YPL204W, strain HRR25, hits give low values",0.839
same,normalized growth,"locus YPL209C, strain IPL1, hits give low values",0.947
same,normalized growth,[8],0.793 (active)
same,normalized growth,"locus YPR025C, strain CCL1, hits give low values",0.945
same,normalized growth,"locus YPR106W, strain ISR1, hits give low values",0.981
same,normalized growth,"locus YPR111W, strain DBF20, hits give low values",0.964
same,normalized growth,"strain NNK1, hits give low values",0.949
same,normalized growth,"strain TSCII, hits give low values",0.93

# Source: PubChem BioAssay AID1159580 (chemical genetic matrix, 2015)
